Values joined by “and” are separate entries in the source; they are usually repeats but may differ in a detail not shown here. Equal values may be shown once. Among all 16,000 compounds or so, about 5,100 (32%) were called active. Not shown: some 25% with an inconclusive outcome. Calls come from the whole dose curve; as a rule, active = well fitted curve in the direction sought with a large enough effect; inconclusive = small, poorly fitted or top-dose-only effect, or effect the other way; inactive = no such curve, though single readings can be large or run the other way. The list shows a part of the results.
Target: Cytochrome P450 3A4 (Homo sapiens) (UniProt P08684)
Sequence (P08684 whole entry, looked up): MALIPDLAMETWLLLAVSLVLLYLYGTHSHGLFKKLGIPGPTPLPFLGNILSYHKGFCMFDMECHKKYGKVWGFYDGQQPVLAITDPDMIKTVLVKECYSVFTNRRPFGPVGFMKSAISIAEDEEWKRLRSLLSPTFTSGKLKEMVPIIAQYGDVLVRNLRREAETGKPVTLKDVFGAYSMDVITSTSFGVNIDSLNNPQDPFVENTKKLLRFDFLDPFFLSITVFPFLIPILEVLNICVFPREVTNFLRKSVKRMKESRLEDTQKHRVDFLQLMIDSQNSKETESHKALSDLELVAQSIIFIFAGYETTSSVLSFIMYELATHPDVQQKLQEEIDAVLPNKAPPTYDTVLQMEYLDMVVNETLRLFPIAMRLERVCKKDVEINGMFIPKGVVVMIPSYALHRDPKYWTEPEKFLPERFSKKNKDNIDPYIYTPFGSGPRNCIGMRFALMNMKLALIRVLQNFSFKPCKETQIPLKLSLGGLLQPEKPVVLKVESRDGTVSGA
Assay: Cytochrome panel assay with activity outcomes
Settings: recombinant CYP, pro-luciferin dealkylation, luminescence, p450-cyp3a4; series mostly up to 57.1 µM; activity, negative = inhibition: at the top concentration
% is set by controls: 0 for no effect and ±100 for the full control effect.

AC50, active:
O=C1N=C2SCCN2/C1=C\c1c(Cl)cccc1Cl 10 µM
COc1ccccc1CCn1c(=O)c(-c2ccccc2)nc2cncnc21 3.98 µM
O=C(Nc1cccc(F)c1)N1CCCC2(CCN(C(=O)c3ccncc3)CC2)C1 6.31 µM
Cn1cccc1C(=O)N1CCC[C@@]2(CCN(Cc3nccs3)C2)C1 15.8 µM
CN(C)Cc1ccccc1-c1nccc(N(C)C)n1 10 µM
c1ccc(SC(Sc2ccccc2)c2ccc3c(c2)OCO3)cc1 2.51 µM
O=C(N/C(=C\c1cccnc1)C(=O)N1CCOCC1)c1cccc(Br)c1 1 µM
CCn1c(-c2ccccc2Cl)nn(CC(=O)Nc2cc(Cl)ccc2Cl)c1=S 5.01 µM
O=c1[nH]c(SCc2c(Cl)c(Cl)c(Cl)c(Cl)c2Cl)nc(=S)[nH]1 3.16 µM
O=C(COc1cccc2ccccc12)NNC(=O)c1cccs1 25.1 µM
COC(=O)c1ccccc1OCC(=O)N1CCN(c2ccc(Cl)cc2)CC1 15.8 µM
COC(=O)C/C=C\[C@@H](C)[C@@H](/C=N\O[C@@H](C)c1cn([C@H](CO)Cc2ccccc2)nn1)NS(=O)(=O)c1ccc(C)cc1 3.98 µM and 2 µM
C/C(CCC(=O)OC[C@@H]1O[C@H](C#Cc2ccccc2)C=C[C@@H]1Oc1ccc(C)cc1)=N/O[C@@H](C)c1cn([C@H](CO)Cc2ccccc2)nn1 3.98 µM and 3.16 µM
O=C(NCCc1c[nH]c2ccccc12)[C@@H]1C[C@H]1[C@@H](NP(=O)(c1ccccc1)c1ccccc1)c1ccccc1 1.26 µM
COc1cc(/C=C(/C#N)c2nc3ccccc3[nH]2)ccc1OCC(=O)Nc1ccccc1C 1.26 µM
COc1ccccc1CN1CCCC2(CCN(C(=O)c3cnccn3)CC2)C1 15.8 µM
CO[C@H]1COC(=O)C/C=C\[C@H](C)[C@@H](NS(=O)(=O)c2ccc(C)cc2)COC(=O)CCC[C@@H]1C 3.98 µM
COc1ccc(C(=O)N2CCC3(CCCN(C(=O)Nc4cccc(F)c4)C3)CC2)cc1 12.6 µM
Cc1cc(C)c(NC(=O)CS(=O)CC(=O)NCCCc2ccccc2)c(C)c1 (stereo not given) 3.55 µM

activity, negative = inhibition, inactive:
CCOc1ccc(NC(=S)NC(=O)/C=C/c2ccc(C)cc2)c([N+](=O)[O-])c1 5.31%
CCc1cc2c(=O)[nH]cnc2s1 -7.75%
N[C@H](C(=O)O)[C@@H]1[C@@H](C(=O)O)C1(F)F -12.3%
COc1ccc(NC(=O)CSc2nc(-c3ccc(C)cc3)cc(C(F)(F)F)c2C#N)cc1 0.258% [at 2.29 µM]
CCC(=O)N1CCn2c1nc1ccccc12 -0.0339%
Cc1ccc(CNC(=O)Cn2c(=O)oc3ccccc32)o1 1.22% [at 11.4 µM]
C#CCn1c(=O)c2c(ncn2C)n(C)c1=O -5.18%
Cc1noc(C)c1-c1cc(NCc2ccccc2)ncn1 -7.55%
Cc1cc(S(=O)(=O)NCCN(C)C)c(C)s1 -9.29%
O=C(c1ccncc1)N1CCC2(CC1)CCN(c1ccccc1)CC2 -29.2%
CC(C)OC(=O)CC12CN(C)CC(CC(=O)OC(C)C)(CN(C)C1)C2=O 15.3% [at 2.29 µM]
OCCCNCc1ccccn1 -7.75% [at 11.4 µM]
CC1CCN(C(=O)Nc2ccc3nsnc3c2)CC1 -28.8%
Cn1cnc([N+](=O)[O-])c1SCC(=O)O -11.5% [at 11.4 µM]
Cc1cc2c(nc1C)CCCN2C[C@@H](O)CN1CCN(C)CC1 0.272% [at 11.4 µM]
NC(=O)c1cc[n+](CC2=C(C(=O)[O-])N3C(=O)[C@@H](NC(=O)Cc4cccs4)[C@@H]3SC2)cc1 -15.1% [at 25.6 µM]
CCC(=O)Nc1cc2c(cc1C(=O)c1ccccc1)OCCO2 -4.4% [at 2.29 µM]
C[C@@H]1C[C@H](C)CN(S(=O)(=O)c2cc(Cl)c(Oc3ccc([N+](=O)[O-])cc3Cl)c(Cl)c2)C1 -9.23% [at 11.4 µM]
Cc1cc(C(=O)O)c(=O)[nH]c1C -1.64%
COc1ccc(-n2c(C)n[nH]c2=O)cc1OC 2.19%
CN1CCN(c2ccc([N+](=O)[O-])cc2S(=O)(=O)N2CCOCC2)CC1 -14.4%
